Measured values as given in PubChem BioAssay (NCATS).
Records with an inconclusive call do not appear. Unless noted, calls follow the shape of the dose curve; as a rule, active = well fitted curve in either direction with a large enough effect (not every such curve was filed as active); inconclusive = small, poorly fitted or top-dose-only effect, or another doubt; inactive = flat fitted curve, though single readings scatter.

Assays:
[1] = AP1 Signaling Pathway (AID 357); conditions: ME-180 AP-1-bla reporter, EGF-induced, beta-lactamase ratio, 5 h; at 17.2 µM (top of the series) unless noted; also: % is scaled to controls: 0 for no effect and ±100 for the full control effect
How it was run: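 AP-1-bla ME-180 cells with beta-lactamase reporter under AP-1 response element, stimulated with EC50 EGF; compounds titrated, 5 hours at 37 degrees Celsius. CCF4 read at 460/530 nm ratio; positive and negative modulators judged by AC50.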

[2] = NFAT Signaling Pathway (AID 444); conditions: Jurkat NFAT-bla M1, carbachol, beta-lactamase ratio, 5 h; at 17.2 µM (top of the series) unless noted;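 also: carbachol stimulus at about its EC50 of 1 µM final; % is scaled to controls: 0 for no effect and ±100 for the full control effect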
How it was run: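 Jurkat cells carrying an NFAT-driven β-lactamase reporter and co-transfected muscarinic M1 receptor were treated with compound plus carbachol (1 uM final, an EC50 level) for 5 h at 37 °C. CCF4 loading followed for 1 h at RT; 460/530 nm ratio gave %activity.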

[3] = Stat Signaling Pathway (AID 446); conditions: ME-180 (cervical carcinoma) SIE beta-lactamase reporter, IL-6 stimulated, 5 h; at 17.2 µM (top of the series) unless noted;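 also: ME-180 cervical cancer cells given 40 pM IL-6 alongside compound; SIE-controlled beta-lactamase reporter measured as 460/530 nm FRET emission ratio; % is scaled to controls: 0 for no effect and ±100 for the full control effect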
How it was run: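 Emission at 460 and 530 nm (excitation 405 nm) reports SIE-controlled beta-lactamase in ME-180 cells. Cells received compound with 40 pM IL-6 for 5 hrs at 37 C; data scaled between 300 pM IL-6 and 125 nM JAK-inhibitor controls.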

[4] = target: Glucocorticoid receptor (Homo sapiens) (UniProt P04150); assay: GR-GFP Redistribution (AID 450;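 active = compounds whose dose series gives a full or clear partial fitted curve of increased nuclear translocation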; also: potency is read from the fitted curve at half-maximal effect)
Glucocorticoid receptor (Homo sapiens), sequence (P04150 whole entry, looked up): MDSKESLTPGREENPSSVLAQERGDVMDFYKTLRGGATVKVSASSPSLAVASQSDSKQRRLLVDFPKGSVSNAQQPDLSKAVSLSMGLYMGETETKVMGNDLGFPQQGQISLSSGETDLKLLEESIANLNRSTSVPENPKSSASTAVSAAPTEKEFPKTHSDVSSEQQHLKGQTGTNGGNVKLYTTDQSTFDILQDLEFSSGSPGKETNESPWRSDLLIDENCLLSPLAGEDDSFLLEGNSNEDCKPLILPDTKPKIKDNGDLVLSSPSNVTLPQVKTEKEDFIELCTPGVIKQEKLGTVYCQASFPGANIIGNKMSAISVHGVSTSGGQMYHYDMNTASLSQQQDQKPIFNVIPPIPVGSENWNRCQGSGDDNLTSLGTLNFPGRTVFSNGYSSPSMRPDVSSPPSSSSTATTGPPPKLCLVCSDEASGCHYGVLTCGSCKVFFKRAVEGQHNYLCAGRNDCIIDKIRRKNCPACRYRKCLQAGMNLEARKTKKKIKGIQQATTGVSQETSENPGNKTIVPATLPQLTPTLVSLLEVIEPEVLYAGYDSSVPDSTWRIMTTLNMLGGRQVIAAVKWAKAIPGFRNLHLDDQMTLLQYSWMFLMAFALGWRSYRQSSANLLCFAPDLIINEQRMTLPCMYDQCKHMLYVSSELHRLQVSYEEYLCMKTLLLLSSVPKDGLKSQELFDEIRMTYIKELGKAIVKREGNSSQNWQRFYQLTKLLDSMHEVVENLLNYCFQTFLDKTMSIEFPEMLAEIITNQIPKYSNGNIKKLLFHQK

CC(=O)C1=C(O)C(=O)N(c2cccc(C(=O)O)c2)C1c1ccccc1F (centres undefined)
inactive: activity change, negative = inhibition [1] -4.91% | activity change, negative = inhibition [2] 3.23% | activity, negative = inhibition [3] 10.6% | Potency [4] > 20.6 µM

CN(C)c1nc2n(c(=S)n1)CCS2
inactive: activity change, negative = inhibition [1] 11.5% | activity change, negative = inhibition [2] 3.88% | activity, negative = inhibition [3] -7.31% | Potency [4] > 20.6 µM

COC(=O)C(NC(=O)c1ccco1)(Nc1nc(C)cs1)C(F)(F)F (centres undefined)
inactive: activity change, negative = inhibition [1] -3.01% | activity change, negative = inhibition [2] 4.32% | activity, negative = inhibition [3] -2.51% | Potency [4] > 20.6 µM

Cc1ccc(S(=O)(=O)NC(=O)Nc2ncc3c(n2)CC(c2ccco2)CC3=O)cc1 (centres undefined)
inactive: activity change, negative = inhibition [1] -9.62% | activity change, negative = inhibition [2] 7.22% | activity, negative = inhibition [3] -2.33% | Potency [4] > 20.6 µM

CCOc1ccc(-c2nnc3sc(-c4c(OC)cccc4OC)nn23)cc1
inactive: activity change, negative = inhibition [1] 3.89% | activity change, negative = inhibition [2] -3.46% | activity, negative = inhibition [3] 8.95% | Potency [4] > 20.6 µM

CC(=O)c1cc(C#N)c(SCc2ccncc2)nc1C
inactive: activity change, negative = inhibition [1] -9.02% | activity change, negative = inhibition [2] -4.04% | activity, negative = inhibition [3] -3.61% | Potency [4] > 20.6 µM

CCCc1nnc(NC(=O)c2c(O)c3c([nH]c2=O)CCCC3)s1
inactive: activity change, negative = inhibition [1] -4.44% | activity change, negative = inhibition [2] -18.4% | activity, negative = inhibition [3] 12.4% | Potency [4] > 20.6 µM

C=CCn1c(SCc2c(F)c(F)c(F)c(F)c2F)nc(O)cc1=O
inactive: activity change, negative = inhibition [1] 4.5% | activity change, negative = inhibition [2] 25.9% | activity, negative = inhibition [3] -10.5% | Potency [4] > 20.6 µM

Cc1cc(C)c2c(N)c(C(=O)c3ccccc3)oc2n1
inactive: activity change, negative = inhibition [1] 1.21% | activity change, negative = inhibition [2] 3.96% | activity, negative = inhibition [3] -8.9% | Potency [4] > 20.6 µM

COC(=O)CNC(=O)c1c(C)cc(=O)oc1C
inactive: activity change, negative = inhibition [1] 21.5% | activity change, negative = inhibition [2] 13.6% | activity, negative = inhibition [3] 5.86% | Potency [4] > 20.6 µM

COc1cc(C2C(C(=O)c3cccs3)=C(O)C(=O)N2c2cc(C)on2)ccc1O (centres undefined)
inactive: activity change, negative = inhibition [1] -2.96% | activity change, negative = inhibition [2] 0.425% | activity, negative = inhibition [3] -6.54% | Potency [4] > 20.6 µM

CCOc1ccc(N=C2C(=O)N(CN3CCOCC3)c3ccccc32)cc1
inactive: activity change, negative = inhibition [1] 2.27% | activity change, negative = inhibition [2] 6.57% | activity, negative = inhibition [3] -3% | Potency [4] > 20.6 µM

C1CNCCNCCCNCCNC1
inactive: activity change, negative = inhibition [1] 1.85% | activity change, negative = inhibition [2] 2.39% | activity, negative = inhibition [3] -11.5% | Potency [4] > 20.6 µM

CCCCOC(=O)c1ccc(NC(=O)CSc2nncn2C)cc1
inactive: activity change, negative = inhibition [1] 6.24% | activity change, negative = inhibition [2] 4.69% | activity, negative = inhibition [3] 4.52% | Potency [4] > 20.6 µM

CCC(=O)Nc1cccc(-c2nnc(SCC(=O)NCc3ccco3)n2C)c1
inactive: activity change, negative = inhibition [1] -2.45% | activity change, negative = inhibition [2] 6.34% | activity, negative = inhibition [3] -2.86% | Potency [4] > 20.6 µM

CC(C)Oc1ccc(/C(O)=C2/C(=O)C(=O)N(CCN3CCOCC3)C2c2ccccc2)cc1 (centres undefined)
inactive: activity change, negative = inhibition [1] -9.89% | activity change, negative = inhibition [2] 19.7% | activity, negative = inhibition [3] -0.677% | Potency [4] > 20.6 µM

CCCCNC(=O)N1CCOCCOCCN(C(=O)NCCCC)CCOCCOCC1
inactive: activity change, negative = inhibition [1] 3.89% | activity change, negative = inhibition [2] 5.69% | activity, negative = inhibition [3] -1.16% | Potency [4] > 20.6 µM

CCCCOC(=O)CSC1=C(C#N)C(c2ccccc2OC)C(C#N)C(=O)N1 (centres undefined)
inactive: activity change, negative = inhibition [1] -23.2% | activity change, negative = inhibition [2] 20.9% | activity, negative = inhibition [3] -14% | Potency [4] > 20.6 µM

CCCCOC(=O)CCc1nc2ccccc2[nH]1
inactive: activity change, negative = inhibition [1] 5.71% | activity change, negative = inhibition [2] -0.459% | activity, negative = inhibition [3] 6.02% | Potency [4] > 20.6 µM

CCOC(=O)c1c(CN2CCN(CCO)CC2)n(C)c2cc(Br)c(OC)cc12
inactive: activity change, negative = inhibition [1] 19.8% | activity change, negative = inhibition [2] 29.2% | activity, negative = inhibition [3] -13.7% | Potency [4] > 20.6 µM

c1ccc(OCc2nn3c(-c4ccccn4)nnc3s2)cc1
inactive: activity change, negative = inhibition [1] -1.82% | activity change, negative = inhibition [2] -2.83% | activity, negative = inhibition [3] 0.158% | Potency [4] > 20.6 µM

Cc1c(/C(O)=C2\C(=O)C(=O)N(CCN(C)C)C2c2cccnc2)cnn1-c1ccccc1 (centres undefined)
inactive: activity change, negative = inhibition [1] 1.75% | activity change, negative = inhibition [2] 9.15% | activity, negative = inhibition [3] 0.0911% | Potency [4] > 20.6 µM

CCCCOc1ccc(CN(C)c2ncnc(N)n2)cc1
inactive: activity change, negative = inhibition [1] -9.35% | activity change, negative = inhibition [2] -11.6% | activity, negative = inhibition [3] 8.02% | Potency [4] > 20.6 µM

Nc1nnc(CC2=CCCCC2)s1
inactive: activity change, negative = inhibition [1] 1.59% | activity change, negative = inhibition [2] -3.51% | activity, negative = inhibition [3] 3.57% | Potency [4] > 20.6 µM

COC(=O)C(NC(C)=O)(Nc1ccc(Br)cc1)C(=O)OC
inactive: activity change, negative = inhibition [1] 8.16% | activity change, negative = inhibition [2] -1.04% | activity, negative = inhibition [3] 8.85% | Potency [4] > 20.6 µM

O=C1OC(N2CCN(C/C=C/c3ccccc3)CC2)c2ccccc21 (centres undefined)
inactive: activity change, negative = inhibition [1] 7.53% | activity change, negative = inhibition [2] 10.2% | activity, negative = inhibition [3] 0.214% | Potency [4] > 20.6 µM

CC(C)COc1nc2ccccc2nc1C(C#N)C(=O)NC1CCCCC1 (centres undefined)
inactive: activity change, negative = inhibition [1] -1.14% | activity change, negative = inhibition [2] 0.574% | activity, negative = inhibition [3] 5.36% | Potency [4] > 20.6 µM

COc1ccc(C(=O)/C=C/Nc2cccc(C)n2)cc1OC
inactive: activity change, negative = inhibition [1] -16.3% | activity change, negative = inhibition [2] 22.7% | activity, negative = inhibition [3] 0.139% | Potency [4] > 20.6 µM

Cc1ccc(NC(=O)Cn2nc(C)c3ccccc3c2=O)cc1
inactive: activity change, negative = inhibition [1] 14.3% | activity change, negative = inhibition [2] 10.1% | activity, negative = inhibition [3] 6.34% | Potency [4] > 20.6 µM

COc1ccc(/C=N/n2cncn2)cc1COc1ccc(NC(C)=O)cc1
inactive: activity change, negative = inhibition [1] -1.63% | activity change, negative = inhibition [2] 2.89% | activity, negative = inhibition [3] -3.18% | Potency [4] > 20.6 µM

COC(=O)CN(c1cc(OC)ccc1OC)S(=O)(=O)c1ccc(OC)c(OC)c1
inactive: activity change, negative = inhibition [1] -25.5% | activity change, negative = inhibition [2] 4.34% | activity, negative = inhibition [3] -5.92% | Potency [4] > 20.6 µM

CCC(=O)N[C@@H]1CC(C(C)(C)NC(=O)CC)CC=C1C (some centres undefined)
inactive: activity change, negative = inhibition [1] 8.41% | activity change, negative = inhibition [2] 6.85% | activity, negative = inhibition [3] 0.886% | Potency [4] > 20.6 µM

CCCOC(=O)CSC1=C(C#N)C(c2ccccc2OC)C(C#N)C(=O)N1 (centres undefined)
inactive: activity change, negative = inhibition [1] -16.4% | activity change, negative = inhibition [2] 13.9% | activity, negative = inhibition [3] -22.7% | Potency [4] > 20.6 µM

CC1=CC=CN2CC(O)CN=C12 (centres undefined)
inactive: activity change, negative = inhibition [1] 3.58% | activity change, negative = inhibition [2] -0.121% | activity, negative = inhibition [3] 3.52% | Potency [4] > 20.6 µM

COc1ccc(OC)c(C2/C(=C(/O)c3ccccc3)C(=O)C(=O)N2Cc2ccco2)c1 (centres undefined)
inactive: activity change, negative = inhibition [1] -4.43% | activity change, negative = inhibition [2] 6% | activity, negative = inhibition [3] -9.05% | Potency [4] > 20.6 µM

CCc1nc(N2CCOCC2)c(C#N)c2c1CCCC2
inactive: activity change, negative = inhibition [1] -3.85% | activity change, negative = inhibition [2] -21.8% | activity, negative = inhibition [3] -7.54% | Potency [4] > 20.6 µM

Cc1nn2c(-c3ccc(Cl)cc3)nnc2s1
inactive: activity change, negative = inhibition [1] -4.06% | activity change, negative = inhibition [2] -5.76% | activity, negative = inhibition [3] 14.5% | Potency [4] > 20.6 µM

Cc1cccc(-n2ncc3c(NCCN4CCOCC4)ncnc32)c1
inactive: activity change, negative = inhibition [1] 1.48% | activity change, negative = inhibition [2] 8.91% | activity, negative = inhibition [3] 4.97% | Potency [4] > 20.6 µM

CC(C)(C)NCC(=O)c1c[nH]c2ccccc12
inactive: activity change, negative = inhibition [1] 9.26% | activity change, negative = inhibition [2] -0.153% | activity, negative = inhibition [3] 14.8% | Potency [4] > 20.6 µM

CCOC(=O)C1(c2nc(N)cs2)COC(=O)C1 (centres undefined)
inactive: activity change, negative = inhibition [1] 6.34% | activity change, negative = inhibition [2] -1.85% | activity, negative = inhibition [3] 2.25% | Potency [4] > 20.6 µM

COc1cc(=O)[nH]c(=O)n1CC(=O)c1ccccc1
inactive: activity change, negative = inhibition [1] 1.4% | activity change, negative = inhibition [2] 3.25% | activity, negative = inhibition [3] 5.97% | Potency [4] > 20.6 µM

COc1ccc(CCNc2nc3c(c(=O)n(C)c(=O)n3C)n2C)cc1OC
inactive: activity change, negative = inhibition [1] -2.56% | activity change, negative = inhibition [2] 3.63% | activity, negative = inhibition [3] -0.466% | Potency [4] > 20.6 µM

Cc1c(C)n(C(=O)CSc2nccn2C)c2ccccc12
inactive: activity change, negative = inhibition [1] 14.1% | activity change, negative = inhibition [2] -0.559% | activity, negative = inhibition [3] 0.828% | Potency [4] > 20.6 µM

CCOCc1nc(N)[nH]c(=O)c1Cc1ccc(OC(C)C)cc1
inactive: activity change, negative = inhibition [1] 1.48% | activity change, negative = inhibition [2] 13.9% | activity, negative = inhibition [3] 9.73% | Potency [4] > 20.6 µM

COc1ccc(/C(O)=C2/C(=O)C(=O)N(CCCN(C)C)C2c2ccco2)cc1Cl (centres undefined)
inactive: activity change, negative = inhibition [1] 9.29% | activity change, negative = inhibition [2] -5.99% | activity, negative = inhibition [3] 4.09% | Potency [4] > 20.6 µM

COc1cc(-n2c3nc4ccccc4nc3c3c(=O)n(Cc4ccco4)cnc32)cc(OC)c1OC
inactive: activity change, negative = inhibition [1] -7.36% | activity change, negative = inhibition [2] -5.5% | activity, negative = inhibition [3] 3.4% | Potency [4] > 20.6 µM
